The supplement of paper PMC10338343
± gives the standard deviation. Whole data set: some 8,200 sequences, median “pre-steady-state target cleavage rate” near 0.024, cut for the highest 2% near 1.3. Only a selection was taken, and the highest values are over-represented in it overall.

Tested on: MIWI (PIWIL1) piRISC loaded with L1MC piRNA (30 nt)
Assay: pre-steady-state target cleavage rate (min^-1); MIWI and MILI are mouse PIWI proteins and EfPiwi is from a freshwater sponge; tags in brackets are library labels; higher = faster piRNA-guided slicing of the target
Conditions: guide: L1MC piRNA 5'p-UAACUAAAUACUAUGCAAGCUGUAGGUCCU
Procedure: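 Cleave-'n-Seq: a library of target RNAs (target site embedded in constant flanks, ACAGCATTCCGCGTTAGTGATATCCG... 5' flank; DNA-blocked outside the site) at 0.1 nM was incubated with 1 nM active mouse MILI or MIWI piRISC (synthetic 5'-monophosphorylated piRNA guide) with or without 500 nM mouse GTSF1 at 33 °C for 1 min to 16 h. Uncleaved targets were sequenced and normalised to non-target controls, and the pooled three trials were fitted to a burst-and-steady-state model to give the pre-steady-state cleavage rate (min^-1; k3 is constrained to at most 1e-4). Sequence is the target site only; target names encode pairing extent (gX:gY) and contiguous / 1-mismatch / 2-mismatch / bulge geometry. Fits with R² ≤ 0 are excluded.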

[1] = auxiliary factor: 500 nM mouse GTSF1
[2] = auxiliary factor: none (no GTSF1)

| Sequence | pre-steady-state target cleavage rate [1] | pre-steady-state target cleavage rate [2] |
| --- | --- | --- |
| AGGACCUACGGCUUGCAUAGUAUUUAGUUA | 1.27 ± 0.077 | 0.0872 ± 0.017 |
| AGGACCUGCAGCUUGCAUAGUAUUUAGUUA | 1.38 ± 0.088 | 0.0689 ± 0.014 |
| UCCUGGAUGUGCUUGCAUAGUAUUUACAUA | 0.08 ± 0.017 | 0.0058 ± 0.0031 |
| UGGACCUAGUCCUUGCAUAGUAUUUACAAA | 0.0221 ± 0.0084 | – |
| UCCUGGAUGUCGUAGCAUAGUAUUUAGUUA | 0.0153 ± 0.005 | – |
| UCCACCUACUGCUUGGAUAGUAUUUAGUUA | 1.14 ± 0.049 | 0.0503 ± 0.0082 |
| UGGACCUACAGCUUUGCAUAGUAUUUAGUUA | 1.43 ± 0.11 | 0.0449 ± 0.011 |
| UCCUGGAACAGCUAGCAUAGUAUUUAGUUA | 0.836 ± 0.027 | 0.022 ± 0.0049 |
| UGGGACCUACAGCUUGCAUAGUAUUUAGUUA | 1.11 ± 0.1 | 0.134 ± 0.033 |
| UCGACCUACUGCUUGCAUAGUAUUUACUUA | 0.278 ± 0.017 | 0.0322 ± 0.0038 |
| UCCUGCAACAGCUUGCAUAGUAUUUAGUUA | 1.57 ± 0.12 | 0.0696 ± 0.017 |
| UCCACCUACGCUUGCAUAGUAUUUAGUUA | 0.998 ± 0.04 | 0.0451 ± 0.0077 |
| UCCUGGAUGUGCUUGCAAAGUAUUUUGUUA | 0.0495 ± 0.008 | 0.0109 ± 0.0032 |
| UCCACCUACAGCUUGCAUAGUUUUUAGAUA | 0.16 ± 0.029 | 0.0077 ± 0.0023 |
| UCGUCCUACAGCUUGCUUAGUAUUUAGUUA | 1.43 ± 0.047 | 0.0358 ± 0.0073 |
| AGUACCUACAGCUUGCAUAGUAUUUAGUUA | 1.23 ± 0.064 | 0.0796 ± 0.013 |
| AGGACCUACAGCUUAGCAUAGUAUUUAGUUA | 1.37 ± 0.052 | 0.0387 ± 0.011 |
| AGGUGGUACAGCUUGCAUAGUAUUUAGUAA | 0.645 ± 0.065 | 0.04 ± 0.0068 |
| UCCUGCUACUGCUUGCAUAGUAUAUAGUUA | 0.226 ± 0.024 | 0.0142 ± 0.0034 |
| AGGAGCUACAGCUUGCAUAGUAUUAAGUUA | 0.783 ± 0.065 | 0.0457 ± 0.0092 |
| UCCACCUACAGCUUGCGAUAGUAUUUAGUUA | 0.0565 ± 0.018 | – |

| Sequence | pre-steady-state target cleavage rate [1] | pre-steady-state target cleavage rate [2] |
| --- | --- | --- |
| AGGACCUACCAGCUUGCAUAGUAUUUAGUUA | 1.17 ± 0.069 | 0.0704 ± 0.014 |
| AGCACCUAGAGCUUGCAUAGUAUUUAGUUA | 1.47 ± 0.37 | 0.00468 ± 0.0035 |
| UCCUGGAAGAGCUUCCAUAGUAUUUAGUUA | 0.255 ± 0.058 | – |
| UCGUACCUACAGCUUGCAUAGUAUUUAGUUA | 0.909 ± 0.034 | 0.0778 ± 0.016 |
| UCCAGCUACAGCUUGCUUAGUAUUUAGUUA | 0.78 ± 0.039 | 0.0235 ± 0.004 |
| AGGACCUUCAGCUUGCAUUGUAUUUAGUUA | 0.966 ± 0.031 | 0.0424 ± 0.01 |
| UCGACGUACACCUUGCAUAGUAUUUAGUUA | 1.23 ± 0.026 | 0.0575 ± 0.0089 |
| AGGACCUUCAGCUUGCAUAGUAUUUUCAAA | 0.311 ± 0.038 | 0.00593 ± 0.0032 |
| UCCACGUACAGCUUGCAUAGAAUUUAGUUA | 0.412 ± 0.022 | 0.0297 ± 0.0084 |
| AGGACCUACUGCUUGCUUAGUAUUUAGUUA | 1.39 ± 0.087 | 0.05 ± 0.01 |
| UCCUCCUACAGCUUGCAUAGUUAUUAGAAA | 0.0862 ± 0.022 | – |
| UCGACCUACAGCAAGCAUAGUAUUUAGUAA | 0.818 ± 0.066 | 0.00275 ± 0.0026 |
| UGGACGUACAGCUUGCUUAGUAUUUAGUUA | 1.37 ± 0.069 | 0.0454 ± 0.0082 |
| UCGACCAACAGCUUGGAUAGUAUUUAGUUA | 1.67 ± 0.045 | 0.0693 ± 0.011 |
| AGGACCUACAGCCUUGCAUAGUAUUUAGUUA | 1.23 ± 0.069 | 0.0878 ± 0.019 |
| UCCACCUACAGCUUGCUUAGUAUUAAGUUA | 0.31 ± 0.03 | 0.00763 ± 0.0016 |
| UCCUCUUACAGCUUGCAUAGUAUUUAGUUA | 1.62 ± 0.055 | 0.061 ± 0.0099 |
| UCCUGGAUGUCGUUGCAUAGUAUUUAGUUUA | 0.022 ± 0.0057 | 0.00499 ± 0.003 |
| UGGACUCUACAGCUUGCAUAGUAUUUAGUUA | 1.4 ± 0.066 | 0.0856 ± 0.017 |
| AGGACCUACAGCUUGCAUAGUAUUUAGUUA [g2:g30:cont:t1A] | 1.35 ± 0.057 | 0.0941 ± 0.015 |
| UCCUCCUACUGCUUGCAUAGUAUAUAGUUA | 0.472 ± 0.026 | 0.0228 ± 0.0045 |

| Sequence | pre-steady-state target cleavage rate [1] | pre-steady-state target cleavage rate [2] |
| --- | --- | --- |
| AGCUCCUACAGCUUGCAUAGUAUUUAGUUA | 1.37 ± 0.053 | 0.0847 ± 0.013 |
| UGGACCUACAGCUAGGAUAGUAUUUAGUUA | 1.39 ± 0.068 | 0.00938 ± 0.0019 |
| UCGACCUACACCUUGCAUAGUAUUUACUUA | 0.254 ± 0.034 | 0.0244 ± 0.0036 |
| UCCUCCAACAGCUUGCAUAGUAUUUAGUAA | 0.675 ± 0.03 | 0.0256 ± 0.0063 |
| AGGACCUACAGCUUGGAUAGUAUAUAGUUA | 0.736 ± 0.053 | 0.0336 ± 0.0076 |
| UCCACCUAGAGCUUGCAUAGUUUUUAGUUA | 0.22 ± 0.03 | 0.0119 ± 0.0015 |
| AGGACCUACAGUUUGCAUAGUAUUUAGUUA | 1.25 ± 0.073 | 0.0653 ± 0.0093 |
| UCCAGCCUACAGCUUGCAUAGUAUUUAGUUA | 1.32 ± 0.062 | 0.0623 ± 0.0092 |
| ACGACCUACUGCUUGCAUAGUAUUUAGUUA | 1.51 ± 0.054 | 0.0792 ± 0.013 |
| AGGACCUACAGCUUGCAUAGUAUAUAGUAA | 0.493 ± 0.058 | 0.0216 ± 0.0048 |
| UGGACCUACAGCAUUGCAUAGUAUUUAGUUA | 1.27 ± 0.11 | 0.0665 ± 0.014 |
| UGGACCUACAGCAAGCAUAGUAUUUAGUUA | 1.34 ± 0.1 | 0.00929 ± 0.0027 |
| UCCUGGAUGUGCAUGCAUAGUAUUUAGUUA | 0.13 ± 0.014 | 0.00793 ± 0.0025 |
| UGGACCUACGCUUGCAUAGUAUUUAGUUA | 1.4 ± 0.081 | 0.046 ± 0.008 |
| UCGACCUACAGCUUGCAUAGUAUUUAGUUC [g2:g28:cont:t1C] | 1.22 ± 0.045 | 0.0714 ± 0.013 |
| UCCUGGUUGUGCUUGCAUAGUAUUUAGUAA | 0.2 ± 0.022 | 0.0175 ± 0.0053 |
| UCCACCUUCAGCUUGCAAAGUAUUUAGUUA | 1.17 ± 0.038 | 0.0305 ± 0.0063 |
| AGGACCUACACCUUGCAUAGUAUUAAGUUA | 0.627 ± 0.054 | 0.0334 ± 0.0069 |
| UCGACCCACAGCUUGCAUAGUAUUUAGUUA | 1.19 ± 0.044 | 0.0644 ± 0.011 |
| UCGACCUACAGCUUGCUAUAGUAUUUAGUUA | 0.0661 ± 0.018 | – |
